HDAC3 inhib – HDAC3 deacetylase inhibitors, primary screen, biochemical, fluorescence, cell-free homogeneous | Histone deacetylase 3 (Homo sapiens), O15379 | recombinant HDAC3, fluorogenic peptide/trypsin coupled | inhibition, % at 8.3 µM | 320,000 tested, 0.15% active | AID 2718, 2010; in the data active means inhibition above about 26%, passing the limit was not always enough
ALR inh – inhibitors of human ALR sulfhydryl oxidase, primary screen, biochemical, H2O2 detection, HRP-luminol luminescence, single point; FAD-linked sulfhydryl oxidase ALR (Homo sapiens), P55789; purified ALR, DTT oxidation; inhibition, % (concentration not given with the values); 290,000 tested, 3.8% active;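 active means mean replicate inhibition above about 79%, with every replicate also reaching it, limit read from the data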
Efflux pump inh – inhibitors of Candida efflux pumps in yeast, primary screen, S. cerevisiae, Nile Red, multiplex; inhibition, % at 10 µM; S. cerevisiae Candida pump triplex; 330,000 tested, 0.44% active;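 active means plate passing quality check with inhibition over a set limit, or well fluorescence over plate mean plus 4 SD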;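 further: Nile Red retained in pooled yeast measured as flow cytometry median fluorescence; 0% = buffer negative control and 100% = Enniatin B positive control; higher means more Nile Red kept so more efflux inhibition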
GRK2 inh – compounds blocking aptamer binding on GRK2 – biochemical, human GRK2, bead flow cytometry, HTS, primary screen; FAM-aptamer displacement from GRK2; inhibition of aptamer binding, % at 10 µM; 330,000 tested, 0.59% active;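 active means inhibition of aptamer binding above 40%, roughly 3 SD of noise, on plates passing a quality check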;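 further: median bead fluorescence of bound FAM aptamer so fluorescent compounds give negative values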
Rtt109 Vps75 – inhibitors of C. albicans Rtt109/Vps75 HAT, primary screen, biochemical, ThioGlo CoA-SH fluorescence, plate reader; Histone acetyltransferase RTT109 (Candida albicans (strain SC5314 / ATCC MYA-2876)), …; purified Rtt109/Vps75, 4 h; inhibition, % at 34.9 µM; 330,000 tested, 0.16% active;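 active means inhibition of at least 50% in every replicate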
Rce1 inh – yeast Rce1p protease inhibitors, primary screen, biochemical, fluorescence, cell-free homogeneous; CAAX prenyl protease 2 (Saccharomyces cerevisiae (strain ATCC 204508 / S288c)), Q03530; yeast membranes, quenched prenylated peptide cleavage fluorescence; calls only; 290,000 tested, 0.27% active; AID 2563, 2010;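 active means fall in fluorescence gain of 50% or more versus controls, with final raw signal at or below 3038400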;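 further: plate controls were neutral control wells for no effect and wells lacking membranes for full effect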
Target sequence (Q03530 whole entry, looked up): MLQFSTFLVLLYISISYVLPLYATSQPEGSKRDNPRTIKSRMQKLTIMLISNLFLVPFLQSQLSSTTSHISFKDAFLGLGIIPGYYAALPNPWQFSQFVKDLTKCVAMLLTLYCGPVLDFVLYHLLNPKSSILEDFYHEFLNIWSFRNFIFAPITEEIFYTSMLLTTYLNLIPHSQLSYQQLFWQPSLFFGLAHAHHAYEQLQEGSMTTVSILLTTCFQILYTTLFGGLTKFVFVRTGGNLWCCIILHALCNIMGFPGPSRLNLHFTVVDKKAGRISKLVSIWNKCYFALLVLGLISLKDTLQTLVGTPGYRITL
An asterisk follows results filed as active; ! = a repeat was not active. Hits are enriched below; roughly 4.5% of the tested compounds scored in any of these assays.

Cc1ccc(/C=N/Nc2ccc(C(=O)O)cc2)o1 was read as HDAC3 inhib 6.0, ALR inh 98.4*, Efflux pump inh -0.1, GRK2 inh 1.0, Rtt109 Vps75 19.4 and Rce1 inh inactive.
`COc1ccc(-c2cc(N)n(S(=O)(=O)c3ccc(C)cc3)n2)c(OC)c1` gave HDAC3 inhib 8.2, ALR inh 98.7*, Efflux pump inh -0.3, GRK2 inh 0.0, Rtt109 Vps75 9.5 and Rce1 inh inactive.
Screening O=C1CSC(c2ccc(F)c(F)c2)N1c1ccccc1F (stereo not drawn) returned HDAC3 inhib 3.8, ALR inh 98.4*, Efflux pump inh 0.1, GRK2 inh 6.0, Rtt109 Vps75 -5.0 and Rce1 inh inactive.
`CCCCCC(=O)Nc1ccccc1N1CCOCC1` gave HDAC3 inhib -3.9, ALR inh 99.4*, Efflux pump inh -0.2, GRK2 inh 0.0, Rtt109 Vps75 3.6 and Rce1 inh inactive.
For CCCC(=O)Nc1ccc(NC(=O)CCc2ccccc2)cn1 the results were HDAC3 inhib -3.4, ALR inh -7.5, Efflux pump inh -0.1, GRK2 inh 0.0, Rtt109 Vps75 -6.8 and Rce1 inh inactive.
For CCCn1cc(SCC(=O)NCc2ccco2)c2ccccc21 the results were HDAC3 inhib 1.2, ALR inh 26.7, Efflux pump inh -0.2, GRK2 inh 0.0, Rtt109 Vps75 -0.5 and Rce1 inh inactive.
CC1(C)NC(=O)N(CCC(=O)Nc2cc(C(F)(F)F)ccc2Cl)C1=O was read as HDAC3 inhib 5.8, ALR inh -4.6, Efflux pump inh 0.1, GRK2 inh 0.0 and Rtt109 Vps75 11.2.
`CCOC(=O)C(Cc1cc(N)c(Oc2ccc(OC)cc2)c(N)c1)NC(C)=O` (stereo not drawn) gave Rtt109 Vps75 -2.3.
`O=C(O)c1ccc(/C=N/Nc2ccc(C(F)(F)F)cn2)cc1` gave Rtt109 Vps75 9.4 and Rce1 inh inactive.
CCN(CC)S(=O)(=O)c1cccc(NC(=O)CSc2nnc(N)s2)c1 was read as HDAC3 inhib -13.3, ALR inh 98.9*, Efflux pump inh 0.0, GRK2 inh 1.0, Rtt109 Vps75 3.5 and Rce1 inh inactive.
`C=CCc1cc(OC)ccc1OCC(O)CN1CCN(c2ccc(OC)cc2)CC1` (stereo not drawn) gave HDAC3 inhib 6.2, ALR inh 79.4*!, Efflux pump inh 0.1, GRK2 inh 0.0, Rtt109 Vps75 -0.3 and Rce1 inh inactive.
`COc1cc(/C=N\NC(=O)CNC(=O)C2COc3ccccc3O2)ccc1O` (stereo not drawn) gave HDAC3 inhib 4.9, ALR inh 98.2*, Efflux pump inh 0.4, GRK2 inh 0.0, Rtt109 Vps75 3.4 and Rce1 inh inactive.
For COc1ccc(OC)c(NC(=O)c2c3c(nc4ccccc24)CCC3)c1 the results were HDAC3 inhib 16.4, ALR inh -21.3, Efflux pump inh -0.1, GRK2 inh 0.0, Rtt109 Vps75 12.2 and Rce1 inh inactive.
Screening Cc1cc(NS(=O)(=O)c2ccc(NC(=O)c3cnc(Cl)c(Cl)c3)cc2)nc(C)n1 returned HDAC3 inhib -3.8, ALR inh 98.7*, Efflux pump inh 0.0, GRK2 inh 0.0 and Rtt109 Vps75 12.2.
Screening C=CCOc1ccc(CNc2ccc3[nH]c(=O)[nH]c3c2)cc1OCC returned HDAC3 inhib 8.5, ALR inh 97.9*, Efflux pump inh 0.0, GRK2 inh 1.0, Rtt109 Vps75 -5.6 and Rce1 inh inactive.
Screening COc1ccc(-n2nnnc2S(=O)(=O)Cc2ccc(C(=O)O)cc2)cc1 returned HDAC3 inhib -4.7, ALR inh 97.9*, Efflux pump inh 0.2, GRK2 inh 1.0 and Rtt109 Vps75 -0.7.

Bioassay records deposited in PubChem by several laboratories.
